These results are taken from PubChem BioAssay (Tox21).

Structures are written as SMILES. Inconclusive results are not listed. Entries that show only a call come without a potency. Calls of active or inactive are those of the source. Calls follow the shape of the dose curve; as a rule, active = well fitted cell-killing curve with a large enough effect in the repeat runs; inconclusive = weak or mixed curves, or effect the other way; inactive = no such curve, though single readings can be large or run the other way.
Potency is read from the fitted curve at half-maximal effect.

This assay is described as follows: qHTS assay for identifying genotoxic compounds that show differential cytotoxicity against isogenic chicken DT40 cell lines with known DNA damage response pathways - wild type cell line (AID 743012). Also: nearly all actives have a fitted effect of over 60% in size. As to conditions: DT40 wild type chicken cells viability, CellTiter-Glo, 40 h; series mostly up to 68.4 µM. From the text: U.S. Tox21 Program National Center for Advancing Translational Sciences [NCATS] NIH Chemical Genomics Center [NCGC] U.S. Environmental Protection Agency [EPA] National Institutes of Environmental Health Sciences [NIEHS] National Toxicology Program [NTP] U.S. Food and Drug Administration [FDA] Tox21 Assay Overview: DNA repair pathways play a critical role in cellular homeostasis by repairing DNA damage induced by endogenous processes and xenobiotics. Isogenic chicken DT40 cell lines deficient in different DNA repair pathways can be used to identify genotoxic compounds and aid in characterizing the nature of the DNA damage induced. Two DNA repair-deficient cell lines with disrupted genes, Rad54/Ku70 or Rev3, were used to screen the Tox21 10K compound library. Possible genotoxicity was based on the presence of a significant increase in cytotoxicity in one or more of the DNA repair-deficient cell lines compared to that observed in the parental DNA repair-proficient cell line. CellTiter Glo viability assay (Promega, Madison, WI) was used to measure cell viability in these cells after compound treatment. This assay includes the data from the wild type cell line.
Tox21 Assay Protocol Summary: 300 DT40 wild type cells in 5 uL/well were dispensed into white, solid-bottom 1536-well plates using a Multidrop Combi (ThermoFisher Scientific, Waltham, MA) dispenser. After the assay plates were incubated at 37 C/5% CO2 for approximately 0.5 hour, 23 nL of compounds dissolved in DMSO, positive controls or DMSO only was transferred into the assay plate by a pintool work station (Kalypsys, San Diego, CA). The assay plates were incubated at 37 C/5% CO2 for 40 hours. After 5 uL per well of CellTiter-Glo reagent was added into each well of the assay plates, the plates were incubated for 30 min at room temperature and the luminescence intensity of the plates was measured using a ViewLux (PerkinElmer, Shelton, CT) plate reader.
(Quantitative high-throughput screening tests each substance at several concentrations.)
As for `NCCC(O)(P(=O)(O)O)P(=O)(O)O`, the Potency result is “inactive”.

As for `CC(C)(CO)[C@@H](O)C(=O)NCCC(=O)O`, the Potency entry was “inactive”.

`CC(=O)Nc1ccc(C)c(Cl)c1`: the Potency result was “inactive”.

Turning to `CC(C)=CCCC(C)CCOC=O` (stereo not given), the Potency is 48.6 µM (active).

For `COC(C)CCO` (stereo not given), the Potency entry is “inactive”.

`C=CCCCCCCCCO`: the Potency result was “inactive”.

As to `CC1(C)O[C@@H]2C[C@H]3[C@@H]4CCC5=CC(=O)CC[C@]5(C)[C@@]4(F)[C@@H](O)C[C@]3(C)[C@]2(C(=O)CCl)O1`, the Potency entry was “inactive”.

Take `C[C@@H](N)C(=O)O`: the Potency entry is “inactive”.

For `NNS(=O)(=O)c1ccc(Oc2ccc(S(=O)(=O)NN)cc2)cc1`, the Potency entry is “inactive”.

Take `COc1ccccc1N1CCN(CCCNc2cc(=O)n(C)c(=O)n2C)CC1`: the Potency entry was “inactive”.

`CN(CC1(C)CCCO1)S(=O)(=O)c1ccc(Cl)c(S(N)(=O)=O)c1` (stereo not given): the Potency entry is “inactive”.

Regarding `CO[C@@]1(NC(=O)CSCC#N)C(=O)N2C(C(=O)O)=C(CSc3nnnn3C)CS[C@@H]21`, the Potency result is “inactive”.

Regarding `CCOC(=O)NCCC[Si](OCC)(OCC)OCC`, the Potency entry is “inactive”.

As to `C[C@@H]1CN(c2c(F)c(N)c3c(=O)c(C(=O)O)cn(C4CC4)c3c2F)C[C@H](C)N1`, the Potency result was “inactive”.

Regarding `C[C@@H]1CN(c2c(F)c(F)c3c(=O)c(C(=O)O)cn(C4CC4)c3c2F)C[C@H](C)N1`, the Potency entry is “inactive”.

Turning to `CCCNC(C)(C)COC(=O)c1ccccc1`, the Potency result was “inactive”.

`CC1(C)S[C@@H]2[C@H](NC(=O)C(C(=O)O)c3ccccc3)C(=O)N2[C@H]1C(=O)O` (stereo not given in full): the Potency entry was “inactive”.

Consider `COC(=O)c1ccc(OC)cc1`, for which the Potency entry is “inactive”.

With `C=CCc1cc(OC)c(O)c(C(=O)NCCO)c1`, the Potency entry was “inactive”.

With `ClC(Cl)Cl`, the Potency entry is “inactive”.

For the compound `CN(C)Cc1ccccc1`, the Potency result is “inactive”.

As to `Cc1nc(-c2ccccn2)ncc1C(=O)Nn1cc(C)c2cc(F)ccc21`, the Potency is 61.1 µM (active).

For `CCCCC(=O)O[C@]1(C(=O)CO)[C@H](C)C[C@H]2[C@@H]3CCC4=CC(=O)C=C[C@]4(C)[C@@]3(F)[C@@H](O)C[C@@]21C`, the Potency is 26.6 µM (active).

As for `CCN[C@H]1CN(CCCOC)S(=O)(=O)c2sc(S(N)(=O)=O)cc21`, the Potency result is “inactive”.

On to `COc1nc(C)nc(NC(=O)NS(=O)(=O)c2ccccc2OCCCl)n1`, for which the Potency result was “inactive”.

Take `NCCCN1CCN(CCCN)CC1`: the Potency result was “inactive”.

Regarding `Cc1c(C(=O)NCCO)[n+](=O)c2ccccc2n1[O-]`, the Potency entry is “inactive”.

Turning to `CCOC(=O)C1CC(=O)C(=C(O)C2CC2)C(=O)C1` (stereo not given), the Potency result was “inactive”.

Regarding `CC(CNC1CCCCC1)OC(=O)c1ccccc1` (stereo not given), the Potency entry is “inactive”.

As for `OCc1ccccc1O`, the Potency result is “inactive”.

As to `Nc1ccc(Oc2ccc(N)c(N)c2)cc1`, the Potency is 15.4 µM (active).

Turning to `O=c1oc2c(O)c(O)cc3c(=O)oc4c(O)c(O)cc1c4c23`, the Potency entry is “inactive”.

For `CCOc1ccccc1N`, the Potency entry is “inactive”.

Consider `CCCCNc1cc(C(=O)O)cc(S(N)(=O)=O)c1Oc1ccccc1`, for which the Potency entry was “inactive”.

On to `Cc1ccsc1C(=CCCN1CCC[C@@H](C(=O)O)C1)c1sccc1C`, for which the Potency entry is “inactive”.

On to `CCCCCCCCc1ccc(S(=O)(=O)O)cc1`, for which the Potency result is “inactive”.

In the case of `CCCN(CCC)C(=O)C(CCC(=O)O)NC(=O)c1ccccc1` (stereo not given), the Potency result was “inactive”.

For the compound `FC(F)(F)C(F)(F)C(F)(F)C(F)(F)C(F)(F)C(F)(F)C(F)(F)C(F)(F)Br`, the Potency entry is “inactive”.

For the compound `CCC1(C)NC(=O)NC1=O` (stereo not given), the Potency result is “inactive”.

Take `CCN(CCCc1ccccc1)CCCc1ccccc1`: the Potency was 2.02 µM (active).
